Source: PubChem BioAssay (NCI)
“And” between values parts separate entries of the source, which are not always exact repeats. Equal entries are not always repeated. This is part of a sample that, as a whole, favours compounds with a hit. Of some 79,000 tested, about 15% had one in any assay. Some structures have more than one record in an assay (separate samples or runs), and their calls can disagree. The source made the active and inactive calls. Rule as the data show it: active = growth inhibition above about 70%; inactive = the rest.

Columns and labels:
[1] = NCI Yeast Anticancer Drug Screen. Data for the rad52 strain (AID 147);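 also: 0% = growth of vehicle-treated control cultures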; conditions: S. cerevisiae rad52 mutant growth inhibition, stronger effect = higher value
Summary of the method: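 Measured: yeast growth inhibition. System: strain with a defined DNA damage repair alteration. Reference: vehicle-treated control cultures.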

[2] = NCI Yeast Anticancer Drug Screen. Data for the wt1 strain (AID 149);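 also: 0% = growth of vehicle-treated wt1 cultures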; conditions: S. cerevisiae wt1 strain (SPY 50644) growth inhibition, stronger effect = higher value
Summary of the method: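 wt1 strain grown with compound or vehicle; inhibition taken from the growth difference.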

[3] = NCI Yeast Anticancer Drug Screen. Data for the rad50EPP+ strain (AID 151);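 also: 0% = growth of vehicle-treated control cultures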; conditions: S. cerevisiae rad50 mutant strain, stronger effect = higher value
Summary of the method: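 One strain with a rad50 alteration (rad50EPP+) was compound-treated, its growth then compared to that of vehicle controls.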

[4] = NCI Yeast Anticancer Drug Screen. Data for the rad50 strain (AID 155);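 also: 0% = growth of vehicle-only cultures of the same strain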; conditions: S. cerevisiae rad50 strain growth inhibition, stronger effect = higher value
Summary of the method: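 DNA repair mutant yeast, compound exposure, growth read-out; inhibition is taken relative to vehicle.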

[5] = NCI Yeast Anticancer Drug Screen. Data for the mec2-1 strain (AID 157); conditions: S. cerevisiae mec2-1 strain, stronger effect = higher value
Summary of the method: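 Test agents were screened against the mec2-1 yeast strain, with defined DNA repair or cell cycle alteration. Growth was scored as inhibition against vehicle-only controls.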

[6] = NCI Yeast Anticancer Drug Screen. Data for the rad14 strain (AID 159);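 also: 0% = growth of vehicle-treated control cultures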; conditions: S. cerevisiae rad14 strain growth inhibition, stronger effect = higher value
Summary of the method: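 DNA repair-defective yeast, compound-exposed; % growth inhibition derived by comparison with vehicle-treated controls.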

[7] = NCI Yeast Anticancer Drug Screen. Data for the sgs1 mgt1 strain (AID 161);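 also: 0% = growth of cultures given vehicle only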; conditions: S. cerevisiae sgs1 mgt1 strain, stronger effect = higher value
Summary of the method: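 Genetically altered yeast, compound exposure, growth inhibition relative to vehicle.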

[8] = NCI Yeast Anticancer Drug Screen. Data for the CLN2oe strain (AID 163);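 also: 0% = growth of vehicle-only control cultures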; conditions: S. cerevisiae CLN2oe strain, stronger effect = higher value
Summary of the method: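 Here, growth inhibition in a cell-cycle-altered yeast strain after compound exposure was quantified against vehicle control growth.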

[9] = NCI Yeast Anticancer Drug Screen. Data for the cln2 rad14 strain (AID 165);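 also: 0% = growth equal to vehicle treated cultures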; conditions: S. cerevisiae cln2 rad14 strain, stronger effect = higher value
Summary of the method: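 Growth of compound-exposed yeast (cln2 rad14 genotype) measured and expressed as inhibition relative to vehicle.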

[10] = NCI Yeast Anticancer Drug Screen. Data for the bub3 strain (AID 167); conditions: S. cerevisiae bub3 mutant strain, stronger effect = higher value
Summary of the method: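 In this screen, a yeast mutant lacking normal mitotic checkpoint function is challenged with compound. Relative growth versus vehicle gives the inhibition value.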

[11] = NCI Yeast Anticancer Drug Screen. Data for the wt2 strain (AID 169);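 also: 0% = growth of vehicle-treated yeast cultures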; conditions: S. cerevisiae wt2 strain growth inhibition, stronger effect = higher value
Summary of the method: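 Genetically defined yeast strains from a DNA-repair/cell-cycle panel were used. Compound-exposed yeast growth was measured, and the inhibition was calculated relative to vehicle treatment.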

[12] = NCI Yeast Anticancer Drug Screen. Data for the mlh1 strain (AID 171);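 also: 0% = growth of vehicle-treated control cultures of the same strain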; conditions: S. cerevisiae mlh1 strain growth inhibition, stronger effect = higher value
Summary of the method: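 Here the genetically defined yeast mutant is grown with each compound, and the extent to which its growth falls below that of vehicle-exposed cells is reported.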

[13] = NCI Yeast Anticancer Drug Screen. Data for the sgs1 strain (AID 173);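 also: 0% = growth of vehicle-only control cultures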; conditions: S. cerevisiae sgs1 mutant, stronger effect = higher value
Summary of the method: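 Relative growth inhibition, referenced to vehicle, was determined in a yeast strain with a defined alteration affecting DNA damage repair or cell cycle control after compound exposure.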

[14] = NCI Yeast Anticancer Drug Screen. Data for the mlh1 rad18 strain (AID 175); conditions: S. cerevisiae mlh1 rad18 strain growth inhibition, stronger effect = higher value
Summary of the method: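 In this whole-cell yeast screen, a strain with altered DNA damage repair is challenged with compound, and its growth is measured against matched vehicle-treated controls.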

[15] = NCI Yeast Anticancer Drug Screen. Data for the rad18 strain (AID 177); conditions: S. cerevisiae rad18 mutant growth inhibition, stronger effect = higher value
Summary of the method: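 Screen uses a yeast strain with a defined lesion in DNA damage repair; compound effect is read as loss of growth compared to untreated vehicle cultures.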

[16] = at 5.0 µM (retest, dose inferred, filed as 0.5)
[17] = at 50.0 µM (retest, dose inferred, filed as 5.0)

## CCn1ncc(N=O)c1N
[1]; at 1.2 µM
  growth inhibition: 0% (inactive)
[1]; at 3.7 µM
  growth inhibition: 3% (inactive)
[1]; at 11.0 µM
  growth inhibition: 9% (inactive)
[1]; at 33.0 µM
  growth inhibition: 29% (inactive)
[1]; at 100.0 µM
  growth inhibition: 58% (inactive)
[2]; at 1.2 µM
  growth inhibition: 6% (inactive)
[2]; at 3.7 µM
  growth inhibition: 14% (inactive)
[2]; at 11.0 µM
  growth inhibition: 23% (inactive)
[2]; at 33.0 µM
  growth inhibition: 24% (inactive)
[2]; at 100.0 µM
  growth inhibition: 39% (inactive)
[3]; at 1.2 µM
  growth inhibition: 0% (inactive)
[3]; at 3.7 µM
  growth inhibition: -4% (inactive)
[3]; at 11.0 µM
  growth inhibition: 3% (inactive)
[3]; at 33.0 µM
  growth inhibition: 28% (inactive)
[3]; at 100.0 µM
  growth inhibition: 71% (active)
[4]; at 1.2 µM
  growth inhibition: -1% (inactive)
[4]; at 3.7 µM
  growth inhibition: -1% (inactive)
[4]; [16]
  growth inhibition: 27% (inactive)
[4]; at 11.0 µM
  growth inhibition: 6% (inactive)
[4]; at 33.0 µM
  growth inhibition: 24% (inactive)
[4]; [17]
  growth inhibition: 61% (inactive)
[4]; at 50.0 µM
  growth inhibition: 70.2% (active) and 51.5% (inactive)
[4]; at 100.0 µM
  growth inhibition: 54% (inactive)
[5]; at 1.2 µM
  growth inhibition: 3% (inactive)
[5]; at 3.7 µM
  growth inhibition: 11% (inactive)
[5]; [16]
  growth inhibition: 8% (inactive)
[5]; at 11.0 µM
  growth inhibition: 23% (inactive)
[5]; at 33.0 µM
  growth inhibition: 37% (inactive)
[5]; [17]
  growth inhibition: 35% (inactive)
[5]; at 50.0 µM
  growth inhibition: 67% (inactive) and 42% (inactive)
[5]; at 100.0 µM
  growth inhibition: 57% (inactive)
[6]; at 1.2 µM
  growth inhibition: -2% (inactive)
[6]; at 3.7 µM
  growth inhibition: 4% (inactive)
[6]; at 11.0 µM
  growth inhibition: 15% (inactive)
[6]; at 33.0 µM
  growth inhibition: 32% (inactive)
[6]; at 100.0 µM
  growth inhibition: 41% (inactive)
[7]; [16]
  growth inhibition: 21% (inactive)
[7]; [17]
  growth inhibition: 61% (inactive)
[7]; at 50.0 µM
  growth inhibition: 62.5% (inactive) and 19.6% (inactive)
[8]; at 1.2 µM
  growth inhibition: -6% (inactive)
[8]; at 3.7 µM
  growth inhibition: -5% (inactive)
[8]; at 11.0 µM
  growth inhibition: 15% (inactive)
[8]; at 33.0 µM
  growth inhibition: 43% (inactive)
[8]; at 100.0 µM
  growth inhibition: 53% (inactive)
[9]; [16]
  growth inhibition: 9% (inactive)
[9]; [17]
  growth inhibition: 12% (inactive)
[9]; at 50.0 µM
  growth inhibition: 35.1% (inactive) and 40.8% (inactive)
[10]; at 1.2 µM
  growth inhibition: 2% (inactive)
[10]; at 3.7 µM
  growth inhibition: 9% (inactive)
[10]; [16]
  growth inhibition: 41% (inactive)
[10]; at 11.0 µM
  growth inhibition: 33% (inactive)
[10]; at 33.0 µM
  growth inhibition: 64% (inactive)
[10]; [17]
  growth inhibition: 68% (inactive)
[10]; at 50.0 µM
  growth inhibition: 81.4% (active) and 51% (inactive)
[10]; at 100.0 µM
  growth inhibition: 78% (active)
[11]; at 1.2 µM
  growth inhibition: 6% (inactive)
[11]; at 3.7 µM
  growth inhibition: 18% (inactive)
[11]; at 11.0 µM
  growth inhibition: 26% (inactive)
[11]; at 33.0 µM
  growth inhibition: 25% (inactive)
[11]; at 100.0 µM
  growth inhibition: 39% (inactive)
[12]; at 1.2 µM
  growth inhibition: 3% (inactive)
[12]; at 3.7 µM
  growth inhibition: 5% (inactive)
[12]; at 11.0 µM
  growth inhibition: 20% (inactive)
[12]; at 33.0 µM
  growth inhibition: 35% (inactive)
[12]; at 100.0 µM
  growth inhibition: 53% (inactive)
[13]; at 1.2 µM
  growth inhibition: 5% (inactive)
[13]; at 3.7 µM
  growth inhibition: 16% (inactive)
[13]; at 11.0 µM
  growth inhibition: 26% (inactive)
[13]; at 33.0 µM
  growth inhibition: 39% (inactive)
[13]; at 100.0 µM
  growth inhibition: 61% (inactive)
[14]; [16]
  growth inhibition: 33% (inactive)
[14]; [17]
  growth inhibition: 73% (active)
[14]; at 50.0 µM
  growth inhibition: 87.3% (active) and 26.6% (inactive)
[15]; at 1.2 µM
  growth inhibition: 1% (inactive)
[15]; at 3.7 µM
  growth inhibition: 8% (inactive)
[15]; at 11.0 µM
  growth inhibition: 9% (inactive)
[15]; at 33.0 µM
  growth inhibition: 51% (inactive)
[15]; at 100.0 µM
  growth inhibition: 74% (active)

## CCC(NC(C)c1ccccc1)C(=O)c1ccc(OCc2ccccc2)c(OCc2ccccc2)c1 (stereo not drawn)
[1]; at 1.2 µM
  growth inhibition: 0% (inactive)
[1]; at 3.7 µM
  growth inhibition: 7% (inactive)
[1]; at 11.0 µM
  growth inhibition: 0% (inactive)
[1]; at 33.0 µM
  growth inhibition: 6% (inactive)
[1]; at 100.0 µM
  growth inhibition: -18% (inactive)
[2]; at 1.2 µM
  growth inhibition: 22% (inactive)
[2]; at 3.7 µM
  growth inhibition: 18% (inactive)
[2]; at 11.0 µM
  growth inhibition: 6% (inactive)
[2]; at 33.0 µM
  growth inhibition: 2% (inactive)
[2]; at 100.0 µM
  growth inhibition: -15% (inactive)
[3]; at 1.2 µM
  growth inhibition: 8% (inactive)
[3]; at 3.7 µM
  growth inhibition: 7% (inactive)
[3]; at 11.0 µM
  growth inhibition: 10% (inactive)
[3]; at 33.0 µM
  growth inhibition: 24% (inactive)
[3]; at 100.0 µM
  growth inhibition: 43% (inactive)
[4]; at 1.2 µM
  growth inhibition: -8% (inactive)
[4]; at 3.7 µM
  growth inhibition: 9% (inactive)
[4]; [16]
  growth inhibition: 11% (inactive)
[4]; at 11.0 µM
  growth inhibition: 22% (inactive)
[4]; at 33.0 µM
  growth inhibition: 14% (inactive)
[4]; [17]
  growth inhibition: 38% (inactive)
[4]; at 50.0 µM
  growth inhibition: -12.7% (inactive)
[4]; at 100.0 µM
  growth inhibition: 1% (inactive)
[5]; at 1.2 µM
  growth inhibition: 39% (inactive)
[5]; at 3.7 µM
  growth inhibition: 23% (inactive)
[5]; [16]
  growth inhibition: 9% (inactive)
[5]; at 11.0 µM
  growth inhibition: 35% (inactive)
[5]; at 33.0 µM
  growth inhibition: 31% (inactive)
[5]; [17]
  growth inhibition: 97% (active)
[5]; at 50.0 µM
  growth inhibition: 15.3% (inactive)
[5]; at 100.0 µM
  growth inhibition: 30% (inactive)
[6]; at 1.2 µM
  growth inhibition: -1% (inactive)
[6]; at 3.7 µM
  growth inhibition: 3% (inactive)
[6]; at 11.0 µM
  growth inhibition: 3% (inactive)
[6]; at 33.0 µM
  growth inhibition: 3% (inactive)
[6]; at 100.0 µM
  growth inhibition: -12% (inactive)
[7]; [16]
  growth inhibition: -21% (inactive)
[7]; [17]
  growth inhibition: 15% (inactive)
[7]; at 50.0 µM
  growth inhibition: 28.2% (inactive)
[8]; at 1.2 µM
  growth inhibition: -4% (inactive)
[8]; at 3.7 µM
  growth inhibition: -3% (inactive)
[8]; at 11.0 µM
  growth inhibition: -14% (inactive)
[8]; at 33.0 µM
  growth inhibition: -16% (inactive)
[8]; at 100.0 µM
  growth inhibition: -29% (inactive)
[9]; [16]
  growth inhibition: -9% (inactive)
[9]; [17]
  growth inhibition: 30% (inactive)
[9]; at 50.0 µM
  growth inhibition: 0.35% (inactive)
[10]; at 1.2 µM
  growth inhibition: -47% (inactive)
[10]; at 3.7 µM
  growth inhibition: -38% (inactive)
[10]; [16]
  growth inhibition: -7% (inactive)
[10]; at 11.0 µM
  growth inhibition: -48% (inactive)
[10]; at 33.0 µM
  growth inhibition: -67% (inactive)
[10]; [17]
  growth inhibition: 1% (inactive)
[10]; at 50.0 µM
  growth inhibition: 22.8% (inactive)
[10]; at 100.0 µM
  growth inhibition: -81% (inactive)
[11]; at 1.2 µM
  growth inhibition: -12% (inactive)
[11]; at 3.7 µM
  growth inhibition: -12% (inactive)
[11]; at 11.0 µM
  growth inhibition: -13% (inactive)
[11]; at 33.0 µM
  growth inhibition: -7% (inactive)
[11]; at 100.0 µM
  growth inhibition: -6% (inactive)
